Screening results as filed in PubChem BioAssay.
Pf growth 96h: inhibits malaria parasite growth, 96 h | P. falciparum luciferase reporter growth, 96 h | actives 6.9% (n = 320,000) | AID 504834 | Potency, µM (doses to about 28.7 µM), actives largely listed as inhibitors
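Two-generation exposure (96 h) targets delayed-death phenotype. Reporter parasites carrying integrated firefly luciferase, in red cells at 2% hematocrit and 0.05% parasitemia final, kept at 37 C, 5% CO2; luminescence loss indicates inhibition.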
Pf growth 48h: inhibits P. falciparum growth in the first generation, 48 h; P. falciparum luciferase growth in erythrocytes, 48 h; Potency, µM (doses to about 28.7 µM), usual class: inhibitors; actives 5.9% (n = 310,000); AID 504832
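Erythrocytes infected with P. falciparum carrying an integrated firefly luciferase reporter (2% hematocrit, 0.1% parasitemia final) were exposed to compounds in RPMI 1640 with 0.5% Albumax at 37 C, 5% CO2. Growth inhibition was scored as reduced luminescence.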
HCMV inh: inhibitors of human cytomegalovirus | activity change, negative = inhibition, % at 57.5 µM | HFF cells, HCMV-luciferase reporter, 72 h; active compounds read low | actives 4.5% (n = 410,000) | AID 1259415; in the data active = activity change below about -60%; inconclusive = no clear call, values can overlap the other calls; inactive = above about -39%
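Steps: HFFs plated, 16 h 37C; compounds added; HCMV-luciferase added to MOI 1 PFU/cell; 72 h 37C; OneGlo reagent, 5 min room temperature; luminescence read, normalized to controls.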
HCV inhibitor: inhibitors of hepatitis C virus infection | Huh7.5.1 HCVcc-Cre infection, luciferase reporter, 44 h | Potency, µM (doses to about 41.8 µM), most hits filed as inhibitors | actives 3.4% (n = 340,000)
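Whole-lifecycle infectious HCVcc-Cre system; cells 1,000/well, compound then virus (~0.5 moi) added 4 h after plating, 44 h culture. Luciferase read 15 sec following 15 min substrate incubation, room temp.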
LASV entry inh: inhibitors of Lassa virus binding or cell entry | Lassa virus pseudotype entry inhibition, cell reporter | Potency, µM (doses to about 37.9 µM), most hits filed as inhibitors | actives 1.2% (n = 300,000); calls by dose curve; tested in HEK293 cells; also: nearly all actives have a fitted effect of over 50% in size
Marburg entry inh: inhibitors of Marburg virus binding or cell entry | actives 1.8% (n = 300,000) | Marburg virus pseudotyped entry inhibition, cell reporter | Potency, µM (titrated, usually from 37.8 µM), usual class: inhibitors; calls by dose curve; tested in HEK293 cells
Of the large screens only hits and unclear results are named; the others gave an inactive call. The list is not random: actives were taken first. Their share in the collection is about 14%. Unless noted, calls follow the shape of the dose curve; as a rule, active = well fitted inhibition curve with a large enough effect; inconclusive = small, poorly fitted or top-dose-only effect, or another doubt; inactive = no such curve, though single readings can be large or run the other way.

Cc1ccc(CNC(=O)CN(Cc2cccs2)C(=O)C2(C)CC(=O)N=C3C=CC=CN32)cc1 (stereo not drawn)	Pf growth 96h 1.7µM, HCMV inh -77
Cc1sc2nc(SCC(=O)Nc3cccc(C(=O)O)c3)[nH]c(=O)c2c1C	none
COc1cc2c(cc1OC)C(C)N(C(=S)Nc1ccccc1)CC2 (stereo not drawn)	LASV entry inh inconclusive
CCCOc1ccc(/C=N/NC(=O)c2nnn(-c3nonc3N)c2-c2cccs2)cc1OC	Pf growth 96h 11.7µM, Pf growth 48h 13.1µM, HCV inhibitor inconclusive
COCCn1c(=O)[nH]c2cc(C(=O)NCc3ccccc3)ccc2c1=O	Pf growth 96h 1.5µM, HCV inhibitor inconclusive, Marburg entry inh inconclusive (no result: Pf growth 48h)
CCOC(=O)c1cccc(NC(=O)CC2C(=O)N(c3ccc(OC)cc3)C(=O)N2C2CCCC2)c1 (stereo not drawn)	none (no result: Pf growth 96h, Pf growth 48h, HCV inhibitor, Marburg entry inh)
COc1ccc(C2NC(c3ccc(OC)cc3)C(c3ccccc3)C(=O)C2c2ccccc2)cc1 (stereo not drawn)	Pf growth 96h 10µM, Pf growth 48h 12µM, LASV entry inh inconclusive, Marburg entry inh inconclusive
NC(=O)Cn1c(=O)n(C2CCCCC2)c(=O)c2c3c(sc21)CCCCC3	Pf growth 96h 2.3µM, Pf growth 48h inconclusive
CC(C)(C)OC(=O)N/N=C/c1ccc(N2CCOCC2)s1	Pf growth 96h inconclusive, LASV entry inh 1.8µM
Cc1cccc(N2CCN(C(=O)c3cn(C)c4ccc(S(=O)(=O)N(C)C)cc4c3=O)CC2C)c1 (stereo not drawn)	none (no result: Pf growth 96h, Pf growth 48h, HCV inhibitor)
O=C(Cc1cccs1)N1CCN(S(=O)(=O)c2ccc(Cl)c(C(F)(F)F)c2)CC1	Pf growth 96h inconclusive, Pf growth 48h inconclusive (no result: LASV entry inh, Marburg entry inh)
C/C(=N\NC(=S)NC(C)C)c1ccccc1OC(F)F	Pf growth 96h 8.3µM, HCMV inh -114, HCV inhibitor 14µM, LASV entry inh inconclusive
OC(c1ccc(F)c(F)c1)c1nc(-c2cnc3ccccc3c2)cs1 (stereo not drawn)	none (no result: Pf growth 96h, Pf growth 48h, HCV inhibitor, LASV entry inh, Marburg entry inh)
CN(c1ccccc1)S(=O)(=O)c1cccc(NC(=O)CSc2nccc(=O)[nH]2)c1	none (no result: Pf growth 96h, Pf growth 48h)
CCn1c(/C=C2/C(=O)N(C)c3ccccc32)nc2ccccc2c1=O	Pf growth 48h inconclusive, LASV entry inh inconclusive
Cc1ccccc1CSc1ncc(CO)n1Cc1ccc(F)cc1	none (no result: Pf growth 96h, Pf growth 48h, HCV inhibitor, Marburg entry inh)
COc1cc(/C(C)=N/NC(=S)NC(C)C)cc(OC)c1OC	Pf growth 96h inconclusive, Pf growth 48h inconclusive, HCMV inh -102, Marburg entry inh inconclusive
O=C(N/N=C/c1coc2ccccc2c1=O)c1cccc([N+](=O)[O-])c1	Pf growth 96h 5.9µM
CCOc1cccc2sc(N(CCCN(C)C)C(=O)c3ccc(S(=O)(=O)N4CCc5ccccc5C4)cc3)nc12	Pf growth 96h inconclusive, Pf growth 48h inconclusive, HCMV inh -68.2 (no result: LASV entry inh, Marburg entry inh)
O=C(Nc1ccc(F)cc1)Nc1csc2ccccc12	Pf growth 96h inconclusive, Pf growth 48h inconclusive, HCMV inh -75, LASV entry inh inconclusive, Marburg entry inh inconclusive
CC(C)(C)C(=O)N1CCN(C(c2ccccc2)c2ccccc2)CC1	Pf growth 96h 10.4µM, Pf growth 48h 11.7µM, LASV entry inh inconclusive (no result: HCMV inh)
COc1cc(NC(=O)N2CCN(c3cc(-c4noc(C)n4)ccc3C)CC2)cc(OC)c1OC	none (no result: Pf growth 96h, Pf growth 48h, HCV inhibitor, Marburg entry inh)
COc1cc(C(=O)NCCc2ncccc2C)ccc1OC1CCN(C(C)=O)CC1	Pf growth 48h 9.28µM (no result: LASV entry inh, Marburg entry inh)
N#Cc1cccc(NC(=O)CNc2cccc(S(=O)(=O)N3CCCCC3)c2)c1	Pf growth 96h inconclusive, Pf growth 48h 15µM, HCMV inh inconclusive, HCV inhibitor inconclusive, Marburg entry inh inconclusive
CC(=O)Nc1cccc(C#Cc2cncnc2Nc2ccc(OCc3cccc(F)c3)c(Cl)c2)c1	LASV entry inh 15.8µM (no result: Pf growth 96h, Pf growth 48h, HCMV inh, HCV inhibitor, Marburg entry inh)
Cc1ccc(CC(=O)N2CCN(c3ccc([N+](=O)[O-])cc3)CC2)cc1	Pf growth 96h inconclusive, HCV inhibitor inconclusive, Marburg entry inh inconclusive
COCCOC(=O)c1c(NC(=O)CN2c3ccccc3CC2C)sc(C(N)=O)c1C (stereo not drawn)	Pf growth 96h inconclusive, Pf growth 48h 12µM, HCV inhibitor inconclusive, Marburg entry inh inconclusive (no result: LASV entry inh)
O=C(Nc1cccc2ccccc12)OC[C@@H]1CSCCS(=O)(=O)N1	LASV entry inh inconclusive (no result: Pf growth 96h, Pf growth 48h, HCV inhibitor, Marburg entry inh)
